# Source: the antibiotic and cytotoxicity screens of Wong et al. (2023)
# About 3,300 (8.5%) of roughly 39,000 compounds were called active. This excerpt belongs to a sample that is enriched for actives.
# System: HepG2
# Test: cytotoxicity call (relative viability < 0.9)
# Settings: 10 µM
row,Compound,cytotoxicity call
1,C[C@@H]1CCCCO[C@H](CN(C)C(=O)Nc2ccc(F)cc2)[C@@H](C)CN([C@H](C)CO)C(=O)c2cc(NC(=O)c3ccncc3)ccc2O1,inactive
2,CNCc1cc(C)nn1C,inactive
3,C[C@@H]1CN([C@H](C)CO)C(=O)c2cc(NC(=O)Nc3ccc(F)cc3)ccc2O[C@@H](C)CCCCO[C@H]1CN(C)Cc1ccccc1,active
4,COc1ccc(NC(=O)Nc2cccc3c2O[C@H](CN(C)C(=O)Nc2cccc4ccccc24)[C@H](C)CN([C@@H](C)CO)C3=O)cc1,inactive
5,CCS(=O)(=O)N1C[C@]2(C1)CN([C@H](CO)c1c2c2ccc(cc2n1C)OC)S(=O)(=O)c1ccccc1,inactive
6,C[C@H](CO)N1C[C@H](C)[C@H](CN(C)Cc2ccc(C(F)(F)F)cc2)Oc2ccc(NC(=O)NC3CCCCC3)cc2C1=O,inactive
7,C[C@@H]1CN([C@H](C)CO)C(=O)c2cc(NS(=O)(=O)c3cn(C)cn3)ccc2O[C@H]1CN(C)S(=O)(=O)c1cccs1,inactive
8,CN(C)CCC(c1ccc(Cl)cc1)c1ccccn1.O=C(O)C=CC(=O)O (centres undefined),active
9,COc1ccc(CN(C)C[C@H]2OCCCC[C@H](C)Oc3ccc(NC(=O)Nc4ccc(OC)cc4)cc3C(=O)N([C@@H](C)CO)C[C@H]2C)cc1,active
10,COCC#Cc1ccc2c(c1)O[C@H](CN(C)C(=O)Nc1ccccc1F)[C@@H](C)CN([C@H](C)CO)S2(=O)=O,inactive
11,O=C(O)c1cc(O)c2cccc(O)c2n1,inactive
12,C[C@@H]1CN([C@@H](C)CO)C(=O)c2cc(C#Cc3cccnc3)cnc2O[C@@H]1CN(C)S(=O)(=O)c1ccccc1F,inactive
13,C[C@@H]1CCCCO[C@H](CN(C)Cc2ccc(Cl)c(Cl)c2)[C@H](C)CN([C@@H](C)CO)C(=O)c2cc(NC(=O)Nc3ccc(F)cc3)ccc2O1,inactive
14,C[C@@H]1CCCCO[C@@H](CN(C)S(=O)(=O)c2cccs2)[C@H](C)CN([C@H](C)CO)C(=O)c2cc(NC(=O)Cc3ccccc3)ccc2O1,active
15,C[C@H](CO)N1C[C@H](C)[C@@H](CN(C)C(=O)Nc2cccc3ccccc23)OCc2cn(nn2)CCCC1=O,inactive
16,CC(C)NC(=O)N(C)C[C@@H]1Oc2ccc(NC(=O)NC3CCCCC3)cc2CC(=O)N([C@H](C)CO)C[C@H]1C,inactive
17,CC(C)(C)[S@@](=O)N1Cc2cc(C(=O)N3CCc4ccccc4C3)nc(-c3cccc(-c4cccnc4)c3)c2[C@H]1CCO,inactive
18,Cc1nc(-c2ccc(OCC(C)C)c(C#N)c2)sc1C(=O)O,active
19,CC[C@@](N)(C(=O)O)c1ccccc1,inactive
20,C[C@@H]1CN([C@@H](C)CO)C(=O)c2cc(NS(=O)(=O)c3cn(C)cn3)ccc2O[C@@H](C)CCCCO[C@H]1CN(C)S(=O)(=O)c1cn(C)cn1,inactive
21,COc1ccc(NC(=O)N(C)C[C@H]2Oc3ccc(NS(=O)(=O)c4cn(C)cn4)cc3CC(=O)N([C@H](C)CO)C[C@@H]2C)cc1,inactive
22,CN1CCN(C(=O)C[C@H]2CC[C@@H]3[C@H](COC[C@@H](O)CN3Cc3ccc4c(c3)OCO4)O2)CC1,inactive

row,Compound,cytotoxicity call
1,Nc1nc(=O)c2nc(CNc3ccc(C(=O)N[C@@H](CCC(=O)O)C(=O)O)cc3)cnc2[nH]1,inactive
2,O=c1nc(NCCN2CCOCC2)cn[nH]1,inactive
3,O=C(N[C@H]1CC[C@H](CCNS(=O)(=O)c2ccc(F)cc2)O[C@H]1CO)C1CC1,inactive
4,O=C1N[C@H](Cc2ccccc2)COC(=O)[C@@H](Cc2ccc(F)cc2)CCC=CC[C@@H]1CC(=O)N(CCO)Cc1ccccc1,inactive
5,C[C@H]1CN([C@@H](C)CO)C(=O)c2cc(NC(=O)Cn3cnnn3)ccc2O[C@H]1CN(C)Cc1ccccc1,inactive
6,C[C@@H]1CN([C@@H](C)CO)C(=O)c2cc(C#Cc3cccc(F)c3)cnc2O[C@H]1CN(C)CC1CCOCC1,inactive
7,O=C(C[C@H]1CC[C@@H]2[C@H](COC[C@H](O)CN2S(=O)(=O)c2ccc(F)cc2)O1)N[C@H]1CCN(Cc2ccccc2)C1,inactive
8,COc1c(-c2coc3cc4c(cc3c2=O)CC(O)C(C)(C)O4)ccc2c1C=CC(C)(C)O2 (centres undefined),active
9,O=C(C[C@@H]1C[C@H]2c3cc(NS(=O)(=O)c4ccc(F)cc4)ccc3O[C@H]2[C@H](CO)O1)NCc1cccc(F)c1,inactive
10,COCC(=O)N(C)C[C@H]1Oc2cc(C#CCC3CCCC3)ccc2S(=O)(=O)N([C@@H](C)CO)C[C@H]1C,inactive
11,C[C@@H]1CN([C@@H](C)CO)C(=O)Cc2cc(NS(C)(=O)=O)ccc2O[C@@H]1CN(C)Cc1ccc(C(=O)O)cc1,inactive
12,C[C@H](CO)N1C[C@H](C)[C@H](CN(C)Cc2ccc(C(F)(F)F)cc2)Oc2ccc(NC(=O)Cc3cn(C)c4ccccc34)cc2CC1=O,inactive
13,Cc1ccc(S(=O)(=O)Nc2ccc3c(c2)C(=O)N([C@@H](C)CO)C[C@H](C)[C@@H](CN(C)Cc2ccc(Cl)c(Cl)c2)OCCCC[C@H](C)O3)cc1,active
14,C[C@@H]1CN([C@@H](C)CO)C(=O)c2cccc(NC(=O)CCCCCC(=O)Nc3ccccc3N)c2O[C@H]1CN(C)Cc1ccc(C(F)(F)F)cc1,inactive
15,COc1cc(OC)c([C@@H]2c3c(n(C)c(=O)n(C)c3=O)N=C3COC(=O)C32)cc1OC (some centres undefined),inactive
16,COc1ccc(S(=O)(=O)N(C)C[C@H]2Oc3c(NS(=O)(=O)c4ccccc4)cccc3C(=O)N([C@H](C)CO)C[C@H]2C)cc1,inactive
17,O=C(C[C@@H]1CC[C@@H]2[C@H](COC[C@H](O)CN2C(=O)Nc2ccc(Cl)cc2)O1)NC1Cc2ccccc2C1,inactive
18,Cc1ccc(S(=O)(=O)N(C)C[C@@H]2Oc3ccc(NC(=O)C4CC4)cc3CC(=O)N([C@@H](C)CO)C[C@H]2C)cc1,inactive
19,C[C@H]1CN([C@@H](C)CO)C(=O)Cc2cc(NC(=O)Nc3cccc4ccccc34)ccc2O[C@H]1CN(C)C(=O)Nc1ccc(C(F)(F)F)cc1,inactive
20,Cc1noc(C)c1S(=O)(=O)Nc1ccc2c(c1)CC(=O)N([C@H](C)CO)C[C@@H](C)[C@H](CN(C)S(=O)(=O)c1ccc(Cl)cc1)O2,inactive
21,Cl.Clc1ccc2c(c1)CCc1cccnc1C2=C1CCNCC1,active
22,COc1ncccc1N,inactive

row,Compound,cytotoxicity call
1,COc1cc2c(cc1OC)CN(CCc1ccc(-n3nnc(-c4cc(OC)c(OC)cc4NC(=O)c4cc(=O)c5ccccc5o4)n3)cc1)CC2,inactive
2,Cc1ccc(S(=O)(=O)Nc2cccc3c2O[C@H](CN(C)S(C)(=O)=O)[C@@H](C)CN([C@H](C)CO)C3=O)cc1,inactive
3,CN(C)CCC(c1ccc(Br)cc1)c1ccccn1.O=C(O)C=CC(=O)O (centres undefined),active
4,C[C@@H]1CN([C@H](C)CO)C(=O)Cc2cc(NC(=O)CCC(F)(F)F)ccc2O[C@@H]1CN(C)S(=O)(=O)c1ccccc1,inactive
5,CCCN(C)C[C@H]1OCCCC[C@H](C)Oc2ccc(NC(=O)Nc3ccc(F)cc3)cc2C(=O)N([C@@H](C)CO)C[C@H]1C,inactive
6,C[C@H](CO)N1C[C@H](C)[C@@H](CN(C)Cc2ccc(Cl)c(Cl)c2)Oc2c(NC(=O)NC3CCCCC3)cccc2C1=O,inactive
7,C[C@@H]1CCCCO[C@H](CN(C)Cc2ccc3c(c2)OCO3)[C@@H](C)CN([C@@H](C)CO)C(=O)c2cc(NC(=O)Nc3ccc(C(F)(F)F)cc3)ccc2O1,active
8,COc1ccc(S(=O)(=O)Nc2ccc3c(c2)C(=O)N([C@@H](C)CO)C[C@H](C)[C@@H](CN(C)CC2CCCCC2)OCCCC[C@H](C)O3)cc1,inactive
9,COc1ccc(NC(=O)Nc2ccc3c(c2)C(=O)N([C@H](C)CO)C[C@@H](C)[C@H](CN(C)C(=O)Cc2ccccc2)OCCCC[C@H](C)O3)cc1,inactive
10,CN1CCN(C(=O)[C@@H]2[C@@H](C(=O)O)[C@H]3CC[C@H]2O3)CC1,inactive
11,COc1cc(-c2ccc(NN=C3C=Cc4c(S(=O)(=O)O)cc(S(=O)(=O)O)c(N)c4C3=O)c(OC)c2)ccc1NN=C1C=Cc2c(S(=O)(=O)O)cc(S(=O)(=O)O)c(N)c2C1=O,active
12,C[C@H]1CCCCO[C@H](CN(C)Cc2ccc(C(=O)O)cc2)[C@@H](C)CN([C@@H](C)CO)C(=O)c2cc(NS(=O)(=O)c3ccc(Cl)cc3)ccc2O1,inactive
13,C=CC[C@H](CC(=O)N(CCO)Cc1ccccc1)C(=O)N[C@H](COC(=O)[C@@H](CC=C)Cc1ccc(F)cc1)Cc1c[nH]c2ccccc12,inactive
14,C[C@@H]1CN([C@H](C)CO)C(=O)c2cc(NC(=O)CCCN(C)C)ccc2O[C@H]1CN(C)Cc1ccc(Oc2ccccc2)cc1,active
15,C[C@@H]1CCCCO[C@@H](CN(C)Cc2ccc3c(c2)OCO3)[C@@H](C)CN([C@@H](C)CO)C(=O)c2cc(NC(=O)Nc3ccc(C(F)(F)F)cc3)ccc2O1,active
16,C[C@@H]1CN([C@H](C)CO)C(=O)c2cccc(NC(=O)Nc3ccc(C(F)(F)F)cc3)c2O[C@@H]1CN(C)C(=O)Nc1ccc(C(F)(F)F)cc1,inactive
17,O=C(C[C@@H]1C[C@H]2c3cc(NS(=O)(=O)c4ccc(F)cc4)ccc3O[C@H]2[C@@H](CO)O1)NCc1ccc(Oc2ccccc2)cc1,active
18,C[C@@H]1CN([C@H](C)CO)C(=O)c2cc(NC(=O)Nc3ccc(C(F)(F)F)cc3)ccc2O[C@H]1CN(C)Cc1ccc(C(F)(F)F)cc1,active
19,COc1ccc(CCNC(=O)c2cc3c(=O)n4cccc(C)c4nc3n(CCCN3CCOCC3)c2=N)cc1,active
20,C[C@H](CO)N1C[C@H](C)[C@@H](CN(C)Cc2ccncc2)OCCCC[C@H](C)Oc2ccc(NC(=O)C3CCCCC3)cc2C1=O,inactive
